Measurements published in ChEMBL document CHEMBL3988442, “University of Dundee, Small-Polar-MMV Screening Library” (2021).
Values joined by “and” are separate entries in the source; they are usually repeats but may differ in a detail not shown here. Identical values can stand only once. Among all 34,000 compounds or so, about 290 (0.85%) showed an effect of 50% or more. The list comes from a sample in which strong results are over-represented; it also holds similar structures and randomly drawn compounds.

System: Plasmodium falciparum
Assay: Plasmodium falciparum sporozoite viability assay
Type: functional, organism-based
Set-up: scale not given: in the data most compounds retested in dose-response had high values

SMILES | Percent Effect [%] | Percent Effect (10 mM as filed; unlikely as a test dose)
CN[C@@H]1CCC[C@@H](Oc2ccccc2Oc2ccc(C)cc2)[C@@H]1O | 14.14 | –
Cc1cc(C(F)(F)F)n2nc(C3CCN(S(C)(=O)=O)CC3)cc2n1 | – | -9.274% and -13.96% and -8.495%
O[C@H]1CN(c2nc(-c3ccccc3)no2)C[C@@H]1N1CCOCC1 | – | -27.06% and -32.72%
Cl.Cl.O=C([C@H]1CCCN1)N1CC2(CCNCC2)c2cc(Cl)ccc21 | 12.41 | –
COCc1noc(-c2ccc(N3CCC[C@H]3CO)nc2)n1 | – | 100.4% and 89.16% and 80.89%
CC(C)c1nc(CN2CCN(Cc3ccccn3)CC2)cs1 | 0 | –
Cc1ccc(NC(=O)Cn2cc(I)cn2)cc1 | – | -17.48% and -21.7% and -14.78%
c1ccc2sc(N3CCCC4(CCOC4)C3)nc2c1 (configuration not stated) | – | -44.73% and -22.63% and -45.78%
Cc1oc(C)c(C(=O)NCc2ccccc2CN(C)C)c1C | 1.894 | –
NCCO[C@H]1C[C@@H](O)C12CCN(C(=O)CCOc1ccccc1)CC2 | – | 3.322% and 1.71%
CN(C)CC(C)(O)CNC(=O)Nc1sc2ccccc2c1Cl (configuration not stated) | – | 52.95% and 62.95% and 63.37%
Cc1noc(C)c1CC(=O)N1CCCC(n2ccnc2C)C1 (configuration not stated) | -6.625 | –
Cc1ccnc(NC(=O)c2[nH]nc(C(C)C)c2Br)c1 | – | 109% and 104.4% and 105.9%
Cc1nnc2n1CCN(C(=O)c1cc(C)n(-c3ccccc3)c1C)C2 | – | 80.6% and 90.57% and 75.3%
CC(c1ccncn1)N(C)Cc1cc2cc3c(cc2[nH]c1=O)OCO3 (configuration not stated) | – | 36.77% and 42.23% and 61.28%
O=C(c1cccnc1)N1Cc2ccccc2OCC1Cn1ccnc1 (configuration not stated) | -1.384 | –
CCOCc1ncn2c1CN(C(=O)Nc1ccccc1CC)CC2 | 3.671 | –
CS(=O)(=O)NCc1cn2c(n1)CN(C(=O)c1ccc[nH]1)CC2 | -21.11 | –
CNc1cncc(C2CCCN2S(=O)(=O)c2ccccc2F)n1 (configuration not stated) | 7.397 | –
CCOc1ccnc(N2CCN(C(=O)c3c(CC)noc3C)CC2)n1 | -6.802 | –
Cn1cnc(S(=O)(=O)NCCCN2CCCCCC2=O)c1Cl | -2.417 | –
NC(=O)c1cc(C2CCCN(C(=O)CCc3ccncc3)C2)n[nH]1 (configuration not stated) | -0.3069 | –
CC(=O)N1CCOC(c2ccnc(N(C)C)n2)C1 (configuration not stated) | 3.741 | –
c1cc(-c2cncnc2)cc(-c2ccn(CC3CCNC3)n2)c1 (configuration not stated) | – | -11.99% and -9.692% and -21.27%
Cc1cnn(CC2CN(Cc3nc4ccccc4s3)CCO2)c1 (configuration not stated) | – | 55.85% and 70.99% and 46.92%
CCNC(=O)C(C)NC(=O)c1cnc(-c2ccc(C)cc2C)s1 (configuration not stated) | 5.538 | –
c1ccc(-c2noc(CN3CCc4c(ncn4C4CC4)C3)n2)nc1 | – | 42.55% and 46.63%
